Data on 11 compounds can be found in ChEMBL document CHEMBL3988442, “University of Dundee, Small-Polar-MMV Screening Library” (2021).

The structures appear in SMILES notation. For some of these results: Measured potencies and affinities stand elsewhere.

Common to all, as to parameters: scale not given: direction of the effect not stated beside the values
Test [1] addresses Protein translocase subunit SecA (Escherichia coli (strain K12)) (UniProt P10408). In words: Assay to Identify E. coli SecA ATPase Inhibitors. The class given is functional. The settings on record: 30 µM.
The target of test [2] is T1, Ubiquitin-activating enzyme e1, putative (Leishmania donovani (strain BPK282A1)) (UniProt E9BSI1).
T1 sequence (whole entry): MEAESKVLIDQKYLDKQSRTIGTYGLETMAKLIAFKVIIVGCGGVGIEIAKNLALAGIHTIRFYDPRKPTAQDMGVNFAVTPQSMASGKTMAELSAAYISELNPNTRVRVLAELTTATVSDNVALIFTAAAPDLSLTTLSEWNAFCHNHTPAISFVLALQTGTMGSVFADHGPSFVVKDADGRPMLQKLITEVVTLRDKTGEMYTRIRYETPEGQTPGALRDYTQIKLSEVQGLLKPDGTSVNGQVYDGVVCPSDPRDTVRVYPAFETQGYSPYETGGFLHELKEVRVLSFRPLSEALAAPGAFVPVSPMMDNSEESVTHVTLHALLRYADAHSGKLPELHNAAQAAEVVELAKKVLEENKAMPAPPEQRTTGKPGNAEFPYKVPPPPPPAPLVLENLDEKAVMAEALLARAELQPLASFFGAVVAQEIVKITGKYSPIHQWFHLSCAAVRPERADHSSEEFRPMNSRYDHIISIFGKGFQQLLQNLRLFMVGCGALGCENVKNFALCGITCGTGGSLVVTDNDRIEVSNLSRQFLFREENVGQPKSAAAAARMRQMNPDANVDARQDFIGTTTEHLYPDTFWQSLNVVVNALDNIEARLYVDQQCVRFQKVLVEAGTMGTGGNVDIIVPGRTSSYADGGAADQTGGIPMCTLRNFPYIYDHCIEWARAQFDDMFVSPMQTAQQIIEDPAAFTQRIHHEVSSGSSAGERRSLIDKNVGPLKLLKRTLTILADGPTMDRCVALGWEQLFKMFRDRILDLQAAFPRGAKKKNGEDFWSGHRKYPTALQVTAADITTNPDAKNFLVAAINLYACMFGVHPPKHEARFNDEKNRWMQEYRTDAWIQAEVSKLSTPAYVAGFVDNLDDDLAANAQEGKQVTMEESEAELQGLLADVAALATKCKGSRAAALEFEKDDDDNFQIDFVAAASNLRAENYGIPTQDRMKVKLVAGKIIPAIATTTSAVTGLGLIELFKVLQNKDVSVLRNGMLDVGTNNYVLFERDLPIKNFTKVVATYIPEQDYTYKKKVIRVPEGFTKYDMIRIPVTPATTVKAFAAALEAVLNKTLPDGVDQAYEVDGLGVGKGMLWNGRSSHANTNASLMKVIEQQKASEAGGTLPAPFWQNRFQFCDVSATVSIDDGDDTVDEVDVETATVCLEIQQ
In words: Leishmania donovani Ubiquitin Activating Enzyme (LdE1). It counts as functional. The settings on record: 30 µM.

Test [3] has as its target AMP-activated protein kinase, AMPK (Homo sapiens) (UniProt P54646+O43741+P54619+Q9UGJ0+Q9Y478+Q13131+Q9UGI9). Kind of test: AMP-dependent Kinase enzyme assay. An in vitro enzyme assay that detects ADP turnover that is directly proportional to AMPK activity. This uses naive AMPK that is activated during the assay with MK-8722. The class given is functional. The note with it: 30 µM.

For test [4], the target named is Sialic acid-binding Ig-like lectin 9 (Homo sapiens) (UniProt Q9Y336). Kind of test: Hs-Siglec9 ALPHAscreen SOP 20170721. The note with it: 10 µM. A general note: In Alpha technology, singlet oxygen from a donor bead excites a nearby acceptor bead.
Another test deals with Trypanosoma cruzi. In words: Trypanosoma cruzi phosphomannomutase and mannose-1-phosphate guanylyltransferase assay. It counts as functional. The settings on record: 10 µM.
Test [5] addresses T2, Arginase-2, mitochondrial (Homo sapiens) (UniProt P78540).
T2 sequence (whole entry): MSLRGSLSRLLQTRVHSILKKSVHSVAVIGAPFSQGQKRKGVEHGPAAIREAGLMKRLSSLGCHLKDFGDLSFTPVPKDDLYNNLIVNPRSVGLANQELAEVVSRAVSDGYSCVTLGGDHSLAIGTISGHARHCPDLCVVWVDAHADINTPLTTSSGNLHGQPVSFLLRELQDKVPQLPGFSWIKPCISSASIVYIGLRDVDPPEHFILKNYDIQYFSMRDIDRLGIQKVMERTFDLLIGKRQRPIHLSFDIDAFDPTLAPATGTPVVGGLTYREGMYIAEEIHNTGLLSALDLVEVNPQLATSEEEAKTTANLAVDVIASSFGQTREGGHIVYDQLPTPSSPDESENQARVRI
In words: in vitro enzyme assay to detect the production of urea directly proportional to the activity of Arginase II. Note: in the data most compounds retested in dose-response had high values. The note with it: 33.3 µM. The class given is functional.

Test [6] concerns the target T3, Proteasome subunit beta (Trypanosoma cruzi) (UniProt O96673).
T3 sequence (whole entry): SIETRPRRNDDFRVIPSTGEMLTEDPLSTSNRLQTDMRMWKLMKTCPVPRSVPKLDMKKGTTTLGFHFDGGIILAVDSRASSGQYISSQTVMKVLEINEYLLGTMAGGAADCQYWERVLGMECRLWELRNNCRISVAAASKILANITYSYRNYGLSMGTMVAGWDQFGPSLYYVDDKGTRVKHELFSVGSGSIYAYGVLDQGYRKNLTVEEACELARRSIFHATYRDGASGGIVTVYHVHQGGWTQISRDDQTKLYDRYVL
Kind of test: Trypanosoma cruzi proteasome chymotrypsin-like activity (TcProtChymo) assay. Note: in the data most compounds retested in dose-response had high values. It counts as functional. The note with it: 9.37 µM.

For the next test, the species on record is Homo sapiens. Kind of test: To identify inhibition of the IFN signalling (Jak-Stat) pathway via expression of an eGFP reporter gene under the control of an IFN-stimulated response element (ISRE) containing MxA promoter. It counts as functional. The note with it: 30 µM.
Test [7] has as its target T4, Tyrosyl-tRNA synthetase, putative (Trypanosoma cruzi (strain CL Brener)) (UniProt Q4DSP6).
T4 sequence (whole entry): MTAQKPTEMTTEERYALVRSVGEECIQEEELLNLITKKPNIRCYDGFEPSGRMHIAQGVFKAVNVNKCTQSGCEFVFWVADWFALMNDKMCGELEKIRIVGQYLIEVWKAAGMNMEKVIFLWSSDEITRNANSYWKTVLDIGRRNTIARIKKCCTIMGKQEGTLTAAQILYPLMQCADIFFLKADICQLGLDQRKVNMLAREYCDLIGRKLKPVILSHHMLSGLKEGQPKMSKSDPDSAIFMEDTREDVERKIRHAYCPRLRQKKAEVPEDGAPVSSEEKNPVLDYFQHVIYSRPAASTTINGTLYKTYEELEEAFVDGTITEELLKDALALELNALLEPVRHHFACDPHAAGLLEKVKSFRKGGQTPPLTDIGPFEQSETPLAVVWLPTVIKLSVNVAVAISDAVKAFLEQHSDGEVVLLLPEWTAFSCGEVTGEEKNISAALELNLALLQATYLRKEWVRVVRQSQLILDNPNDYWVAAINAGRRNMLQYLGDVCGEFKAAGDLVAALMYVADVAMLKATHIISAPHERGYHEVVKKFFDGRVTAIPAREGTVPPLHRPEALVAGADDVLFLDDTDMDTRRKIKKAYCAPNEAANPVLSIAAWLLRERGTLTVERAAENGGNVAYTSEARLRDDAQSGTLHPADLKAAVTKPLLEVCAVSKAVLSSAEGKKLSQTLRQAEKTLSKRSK
Kind of test: Trypanosoma cruzi tyrosyl tRNA synthetase (TcYRS) _High Tyrosine SOP. Note: in the data most compounds retested in dose-response had high values. It counts as functional. The note with it: 30 µM.

The target of test [8] is T4, Tyrosyl-tRNA synthetase, putative (Trypanosoma cruzi (strain CL Brener)). Kind of test: Trypanosoma cruzi tyrosyl tRNA synthetase (TcYRS) SOP. The class given is functional. The settings on record: 30 µM.
In test [9] the target is Chromo domain-containing protein 1 (Saccharomyces cerevisiae (strain ATCC 204508 / S288c) (Baker's yeast)) (UniProt P32657). Kind of test: ScCHD-1 Enzyme Inhibition Assay. Note: in the data most compounds retested in dose-response had high values. It counts as functional. The note with it: 30 µM.
Chain of Chromo domain-containing protein 1 (Saccharomyces cerevisiae (strain ATCC 204508 / S288c) (Baker's yeast)) (P32657 whole entry, the tested form may be a part): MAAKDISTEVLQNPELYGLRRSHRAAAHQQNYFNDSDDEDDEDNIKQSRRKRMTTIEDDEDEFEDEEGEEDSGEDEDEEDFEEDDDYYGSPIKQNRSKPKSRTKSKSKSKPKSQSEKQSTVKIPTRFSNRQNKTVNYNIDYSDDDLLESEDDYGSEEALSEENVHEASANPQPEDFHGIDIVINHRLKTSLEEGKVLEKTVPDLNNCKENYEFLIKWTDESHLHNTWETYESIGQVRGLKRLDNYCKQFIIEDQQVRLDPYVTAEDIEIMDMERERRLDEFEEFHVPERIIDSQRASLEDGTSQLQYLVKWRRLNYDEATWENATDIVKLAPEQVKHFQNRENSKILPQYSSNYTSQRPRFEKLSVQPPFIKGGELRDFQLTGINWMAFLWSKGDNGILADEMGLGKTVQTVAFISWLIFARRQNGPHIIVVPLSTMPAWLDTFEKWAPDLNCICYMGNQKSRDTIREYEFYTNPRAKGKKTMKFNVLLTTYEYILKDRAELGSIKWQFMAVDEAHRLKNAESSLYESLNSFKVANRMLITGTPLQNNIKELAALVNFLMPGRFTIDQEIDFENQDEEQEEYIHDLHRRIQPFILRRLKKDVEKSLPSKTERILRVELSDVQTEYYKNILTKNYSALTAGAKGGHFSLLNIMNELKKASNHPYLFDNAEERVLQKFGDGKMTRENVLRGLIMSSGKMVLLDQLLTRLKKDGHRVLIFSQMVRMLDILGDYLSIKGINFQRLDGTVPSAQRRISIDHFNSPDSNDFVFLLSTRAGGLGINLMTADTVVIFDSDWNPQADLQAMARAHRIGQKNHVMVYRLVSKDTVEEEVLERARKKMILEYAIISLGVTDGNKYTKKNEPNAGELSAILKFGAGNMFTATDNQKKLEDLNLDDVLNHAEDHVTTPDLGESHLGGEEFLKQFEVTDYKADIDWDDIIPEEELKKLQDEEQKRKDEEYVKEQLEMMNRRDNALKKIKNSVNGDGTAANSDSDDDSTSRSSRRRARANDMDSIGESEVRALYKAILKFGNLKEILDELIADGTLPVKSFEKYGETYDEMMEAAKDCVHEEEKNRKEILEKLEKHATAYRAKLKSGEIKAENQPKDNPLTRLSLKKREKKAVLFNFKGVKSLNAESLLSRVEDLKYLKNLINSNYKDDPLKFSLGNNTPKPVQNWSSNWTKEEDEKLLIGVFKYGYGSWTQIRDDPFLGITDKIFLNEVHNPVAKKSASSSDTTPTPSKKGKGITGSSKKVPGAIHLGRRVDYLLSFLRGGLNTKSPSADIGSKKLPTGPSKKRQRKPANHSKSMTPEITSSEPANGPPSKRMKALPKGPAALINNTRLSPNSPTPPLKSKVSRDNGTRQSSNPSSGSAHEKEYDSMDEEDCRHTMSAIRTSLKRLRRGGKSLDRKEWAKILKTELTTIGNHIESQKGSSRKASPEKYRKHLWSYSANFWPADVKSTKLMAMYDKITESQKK

Chain of Sialic acid-binding Ig-like lectin 9 (Homo sapiens) (Q9Y336 whole entry): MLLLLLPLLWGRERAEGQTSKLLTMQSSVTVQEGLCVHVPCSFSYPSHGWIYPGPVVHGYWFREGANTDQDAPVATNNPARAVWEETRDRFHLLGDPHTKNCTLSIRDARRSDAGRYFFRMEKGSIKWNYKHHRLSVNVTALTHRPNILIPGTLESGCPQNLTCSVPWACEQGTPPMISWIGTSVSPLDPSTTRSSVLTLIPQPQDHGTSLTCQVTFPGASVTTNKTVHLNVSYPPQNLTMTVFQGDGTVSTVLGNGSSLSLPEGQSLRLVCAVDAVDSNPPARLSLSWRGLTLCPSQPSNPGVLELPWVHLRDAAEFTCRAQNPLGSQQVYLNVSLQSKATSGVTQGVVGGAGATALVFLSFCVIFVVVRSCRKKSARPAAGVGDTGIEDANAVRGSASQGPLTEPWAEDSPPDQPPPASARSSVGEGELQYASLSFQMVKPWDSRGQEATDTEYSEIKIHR
Chain of Protein translocase subunit SecA (Escherichia coli (strain K12)) (P10408 whole entry): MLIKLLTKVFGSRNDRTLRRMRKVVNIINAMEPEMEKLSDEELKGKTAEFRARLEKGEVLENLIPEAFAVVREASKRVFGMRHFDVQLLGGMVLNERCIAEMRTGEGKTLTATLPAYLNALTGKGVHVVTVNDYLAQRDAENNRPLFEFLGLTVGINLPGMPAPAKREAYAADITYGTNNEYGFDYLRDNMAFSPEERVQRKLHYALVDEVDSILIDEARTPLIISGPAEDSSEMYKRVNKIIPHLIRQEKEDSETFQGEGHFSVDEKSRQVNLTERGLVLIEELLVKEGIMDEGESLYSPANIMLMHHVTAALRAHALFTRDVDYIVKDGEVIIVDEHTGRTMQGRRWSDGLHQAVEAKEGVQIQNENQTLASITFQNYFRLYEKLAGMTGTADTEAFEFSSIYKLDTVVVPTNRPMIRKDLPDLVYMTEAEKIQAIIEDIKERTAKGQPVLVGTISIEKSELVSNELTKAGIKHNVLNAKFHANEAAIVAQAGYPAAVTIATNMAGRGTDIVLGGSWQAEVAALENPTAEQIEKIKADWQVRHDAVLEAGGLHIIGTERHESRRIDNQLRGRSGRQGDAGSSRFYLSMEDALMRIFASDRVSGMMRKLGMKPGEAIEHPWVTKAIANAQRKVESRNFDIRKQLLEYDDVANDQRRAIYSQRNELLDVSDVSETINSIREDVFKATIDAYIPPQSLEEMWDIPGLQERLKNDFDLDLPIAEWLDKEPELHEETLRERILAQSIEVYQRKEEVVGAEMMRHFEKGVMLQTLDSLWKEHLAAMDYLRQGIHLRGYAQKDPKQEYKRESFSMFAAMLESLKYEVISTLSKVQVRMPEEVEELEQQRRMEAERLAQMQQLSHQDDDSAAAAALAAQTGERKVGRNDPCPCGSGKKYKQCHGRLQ

Regarding `CC(C)c1ccc(OCn2ccc(C(=O)N3CCCC3)n2)cc1`, the Percent Effect in test [1] is -3.25%; in test [2], 10.4%; in [3], 1.81%; in [4], 12.1%; in the test with Trypanosoma cruzi, 6.2%; in test [5] it was -81.4%. For the same compound, the Percent Effect in test [6] is 12.5%; in the test listed under Homo sapiens, 52.2%; in [7], 3.23%; in [8] it was 8.64%; in test [9] it was -6.24%.

On to `CSc1ccsc1C(=O)N1CCN(CC(C)(C)O)CC1`, for which the Percent Effect in test [1] is -4.54%; in test [2] it was 8.86%; in test [3] it was 0.454%; in [4] it was 1.08%; in the test with Trypanosoma cruzi, 1.13%; in test [5], -4.95%. Besides, the Percent Effect in test [6] was 4.29%; in the test filed under Homo sapiens, 3.01%; in [7], 4.17%; in test [8] it was -25.3%; in test [9], -14.7%.

Turning to `CC(C)NC(=O)N1CCc2nc(C(=O)NCc3ccccc3)sc2CC1`, the Percent Effect in [1] was -0.812%; in [2], 10.8%; in test [3], 5.95%; in [4], -6.63%; in the test with Trypanosoma cruzi, -3.42%; in test [5] it was 5.41%. Further, the Percent Effect in test [6] is 18.1%; in the test listed under Homo sapiens, 13.3%; in [7] it was 8.65%; in [8] it was 17.9%; in [9] it was -3.29%.

For the compound `c1cc2c(cc1C1CCCN1Cc1nnnn1C1CC1)OCCO2` (stereo unspecified), the Percent Effect was -3.24% in test [1]; 6.94% in test [2]; -13.5% in [3]; 29.5% in test [4]; 6.32% in the test on Trypanosoma cruzi; -5.74% in test [5]. In addition, the Percent Effect is 4.39% in test [6]; -5.04% in the test filed under Homo sapiens; 5.26% in test [7]; 15.4% in test [8]; -4.08% in test [9].

As for `O=C(Cn1ccc2ccc(Br)cc21)NCc1ccc(C(=O)O)cc1`, the Percent Effect is -2.06% in test [1]; -5.26% in test [2]; 4.18% in test [3]; -0.116% in [4]; -7.69% with Trypanosoma cruzi; -3.55% in test [5]. The Percent Effect in [6] is 9.88%; in the test listed under Homo sapiens, -5.25%; in [7], -10.6%; in test [8], -13%; in test [9], -4.34%.

In the case of `COCCn1ccc(=O)c(OCC(=O)Nc2ccccc2)c1C`, the Percent Effect in [1] is -2.63%; in test [2], 6.67%; in test [3], 2.07%; in test [4], 6.98%; in the test with Trypanosoma cruzi it was 1.38%; in test [5], 1.23%. Also, the Percent Effect was 19.4% in [6]; -6.23% in the test filed under Homo sapiens; 1.06% in test [7]; 20.5% in [8]; -0.358% in test [9].

Take `Cc1cccc(Cn2c3c(ccc2=O)CCN(Cc2ccoc2)CC3)n1`: the Percent Effect in test [1] is -0.765%; in [2], 8.22%; in test [3] it was -3.21%; in [4], 11.9%; in the test with Trypanosoma cruzi, 7.54%; in [5] it was -14%. In addition, the Percent Effect in [6] was 10.5%; in the test listed under Homo sapiens it was 6.67%; in test [7], 4.17%; in [8], 6.17%; in test [9], -3.8%.

Consider `CN(C(=O)Cc1ccc2c(c1)OCCO2)C1CCCC1`, for which the Percent Effect in test [1] is 3.58%; in test [2] it was 10.5%; in [3] it was 1.6%; in test [4] it was -8.7%; in the test with Trypanosoma cruzi, -3.8%; in [5], -7.1%. The Percent Effect in test [6] was 3.55%; in the test filed under Homo sapiens, 14.1%; in test [7], 3.19%; in test [8], 10.4%; in test [9], -0.571%.

Regarding `COc1ccccc1CN1CC[C@]2(C[C@H](OC)CO2)C1`, the Percent Effect in test [1] is -4.71%; in test [2], 9.33%; in test [3], 3.5%; in [4] it was 4.02%; with Trypanosoma cruzi it was -4.52%; in test [5] it was -12.5%. For the same compound, the Percent Effect in test [6] is 15%; in the test filed under Homo sapiens, -8.4%; in test [7], 5.29%; in test [8], 7.69%; in test [9], -5.98%.

Regarding `Cc1ccc(CN2CCN(CC3CC3)[C@@H]3CS(=O)(=O)C[C@@H]32)cc1C`, the Percent Effect in test [1] was -7.02%; in [2], 5.33%; in [3], -1.63%; in [4] it was 3.97%; in the test on Trypanosoma cruzi, -7.11%; in test [5], 2.08%. Further, the Percent Effect in test [6] was 15.5%; in the test listed under Homo sapiens, 2.7%; in test [7], -2.73%; in test [8] it was 8.64%; in test [9], -5.38%.

Consider `CC(C)CNC(=O)CN1C=Nc2ccccc2S1(=O)=O`, for which the Percent Effect in test [1] was -6.73%; in [2] it was 7.89%; in [3] it was 0.627%; in test [4], -6.85%; with Trypanosoma cruzi, -10.6%; in test [5], 2.16%. The Percent Effect is -1.95% in test [6]; 2.69% in the test filed under Homo sapiens; 0.493% in [7]; 6.17% in test [8]; -5% in [9].
